Out of some 1,400 compounds screened, about 350 (25%) were called active. Not shown: some 2% with an inconclusive outcome. How the calls were made is not given here. These entries were drawn from the full list. Results with a measured potency or affinity are listed apart.
Assay: C. difficile growth inhibition, confirmation, 4-point retest (AID 1224921);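 further: plate controls were DMSO wells for no effect and levofloxacin 16 µg/mL wells for full effect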
Conditions: Clostridioides difficile clinical isolate growth, OD600, 24 h, active compounds read low; at 30 µM unless noted

Max activity, inactive:
CO[C@H]1CN(C)C(=O)c2cc(NC(=O)NC(C)C)ccc2OC[C@H](C)N(Cc2ccccn2)C[C@@H]1C -9.04% [at 1.95 µM]
C[C@H](CO)N1C[C@H](C)[C@H](CN(C)C(=O)C2CCC2)Oc2ncc(C#Cc3cccc(F)c3)cc2C1=O 15.1% [at 8 µM]
C[C@H](NC(=O)C[C@H]1C=C[C@@H](NC(=O)C2CCC2)[C@H](CO)O1)c1ccccc1 -11.6%
CNC[C@@H]1Oc2cc(-c3ccccc3F)ccc2S(=O)(=O)N([C@@H](C)CO)C[C@H]1C 20.5%
O=C(N[C@@H]1C=C[C@@H](CC(=O)N2CCCCC2)O[C@@H]1CO)c1ccc2c(c1)OCO2 15.7% [at 8 µM]
CO[C@H]1CN(C)C(=O)c2cc(NS(=O)(=O)c3cccc(F)c3)ccc2OC[C@@H](C)N(Cc2cc(F)ccc2F)C[C@@H]1C 33.9%
C[C@H]1CN([C@@H](C)CO)S(=O)(=O)c2ccc(C#CCC3CCCC3)cc2O[C@@H]1CN(C)C -13.1% [at 1.95 µM]
N#C[C@H]1[C@@H](c2ccc(C3=CCCCC3)cc2)[C@H](CO)N1S(=O)(=O)c1ccccc1 -7.4% [at 1.95 µM]
N#C[C@@H]1[C@@H](c2ccc(C#Cc3cccnc3)cc2)[C@@H](CO)N1C(=O)C1CCCCC1 27.2%
C[C@@H]1CN([C@H](C)CO)S(=O)(=O)c2ccc(C#CCC3CCCC3)cc2O[C@@H]1CN(C)C 14.7% [at 8 µM]
CCC(=O)N(C)C[C@H]1Oc2cc(C#CCC3CCCC3)ccc2S(=O)(=O)N([C@@H](C)CO)C[C@@H]1C 24.3%
C[C@H](CO)N1C[C@H](C)[C@H](CN(C)C)Oc2cc(C#CCC3CCCC3)ccc2S1(=O)=O 37%
C[C@@H]1CN([C@@H](C)CO)S(=O)(=O)c2ccc(C#CCC3CCCC3)cc2O[C@H]1CN(C)C(=O)CN(C)C -17.9%
CO[C@H]1CN(C)C(=O)c2cc(NC(=O)NC(C)C)ccc2OC[C@@H](C)N(C)C[C@H]1C 4.11%
O=C(CN1CCOCC1)NCC[C@H]1CC[C@H](NC(=O)Cc2ccccn2)[C@@H](CO)O1 -9.14% [at 0.5 µM]
CCCNC(=O)Nc1ccc2c(c1)C(=O)N(C)C[C@H](OC)[C@@H](C)CN(C)[C@H](C)CO2 -9.08% [at 8 µM]
C[C@H]1CN([C@@H](C)CO)S(=O)(=O)c2ccc(C#CCC3CCCC3)cc2O[C@H]1CN(C)C 10.1% [at 8 µM]
C[C@H](CO)N1C[C@H](C)[C@@H](CN(C)C)Oc2cc(C#CCC3CCCC3)ccc2S1(=O)=O 7% [at 7.5 µM]
CC(=O)N(C)C[C@H]1Oc2cc(C#CC3CCCCC3)ccc2S(=O)(=O)N([C@H](C)CO)C[C@H]1C 12.6% [at 8 µM]
C[C@@H]1CN([C@H](C)CO)S(=O)(=O)c2ccc(C#CC3CCCC3)cc2O[C@H]1CN(C)C 49.4%
O=C(Nc1cc(F)ccc1F)N[C@@H]1CC[C@H](CC(=O)N2CCc3ccccc3C2)O[C@H]1CO 38.5%
O=C(N[C@H]1C=C[C@H](CC(=O)N2CCOCC2)O[C@H]1CO)c1cccc(F)c1 -11.2% [at 1.95 µM]
CO[C@@H]1CN(C)C(=O)c2ccc(NC(=O)c3ccc(F)cc3)cc2OC[C@@H](C)N(C(=O)CN(C)C)C[C@@H]1C -12.8% [at 1.95 µM]
C[C@H]1CN([C@@H](C)CO)S(=O)(=O)c2ccc(C3=CCCCC3)cc2O[C@@H]1CN(C)Cc1ccncc1 42.8%
CO[C@H]1CN(C)C(=O)c2ccc(NC(=O)c3nc4ccccc4s3)cc2OC[C@@H](C)N(Cc2cccnc2)C[C@@H]1C 23.4%
COCCNC(=O)C[C@@H]1C[C@@H]2c3cc(NC(=O)Nc4ccc(C(F)(F)F)cc4)ccc3O[C@@H]2[C@H](CO)O1 9.41%
O=C(C[C@H]1C[C@H]2c3cc(NC(=O)Nc4ccc(C(F)(F)F)cc4)ccc3O[C@H]2[C@H](CO)O1)NCC1CC1 -13.1% [at 1.95 µM]
COCCNC(=O)C[C@H]1C[C@H]2c3cc(NC(=O)Nc4ccc(C(F)(F)F)cc4)ccc3O[C@H]2[C@H](CO)O1 -7.9% [at 1.95 µM]
COCCNC(=O)C[C@H]1C[C@H]2c3cc(NC(=O)Nc4ccc(C(F)(F)F)cc4)ccc3O[C@H]2[C@@H](CO)O1 -9.02%
O=C(C[C@H]1C[C@@H]2c3cc(NC(=O)Nc4ccc(C(F)(F)F)cc4)ccc3O[C@@H]2[C@@H](CO)O1)NCC1CC1 14.9%
O=C(C[C@H]1C[C@H]2c3cc(NC(=O)Nc4ccc(C(F)(F)F)cc4)ccc3O[C@H]2[C@@H](CO)O1)NCC1CC1 -16.4% [at 0.5 µM]
CC(C)(C)[S@](=O)N1Cc2cc(C(=O)NCc3ccc4c(c3)OCO4)nc(-c3cccc(-c4cccnc4)c3)c2[C@@H]1CCO 32.4% [at 35 µM]
O=C(C[C@@H]1C=C[C@@H](NC(=O)CCN2CCCCC2)[C@H](CO)O1)Nc1ccc(-c2ccccc2)cc1 21.5%
CC(C)c1cn(CC[C@@H]2CC[C@H](NS(=O)(=O)c3ccc(F)cc3)[C@H](CO)O2)nn1 -12.5%
N#C[C@@H]1[C@H](c2ccccc2)[C@H](CO)N1S(=O)(=O)c1ccc(-c2ccccc2)cc1 15.3%
C[C@@H]1CN([C@@H](C)CO)C(=O)c2cc(C3=CCCCC3)cnc2O[C@@H]1CN(C)C(=O)c1cccc(F)c1 24.7%
C[C@H](NC(=O)C[C@@H]1C[C@@H]2c3cc(NC(=O)CC4CC4)ccc3O[C@@H]2[C@H](CO)O1)c1ccccc1 8.12% [at 35 µM]
O=C(C[C@H]1C[C@H]2c3cc(NC(=O)Nc4ccc(C(F)(F)F)cc4)ccc3O[C@H]2[C@@H](CO)O1)NCc1ccc(Cl)cc1 -6.14% [at 7.5 µM]
CO[C@@H]1CN(C)C(=O)c2cc(NC(=O)Nc3c(C)noc3C)ccc2OC[C@@H](C)N(C(=O)Nc2cccc(Cl)c2)C[C@H]1C 14.7%
CC(C)NC(=O)N(C)C[C@H]1Oc2c(NC(=O)Nc3ccc(C(F)(F)F)cc3)cccc2C(=O)N([C@@H](C)CO)C[C@H]1C 34.2% [at 8 µM]
C[C@H](CO)N1C[C@H](C)[C@@H](CN(C)C(=O)NC2CCCCC2)Oc2c(NC(=O)Nc3ccc(C(F)(F)F)cc3)cccc2C1=O 28.8%
C[C@@H]1CN([C@H](C)CO)C(=O)c2cccc(NC(=O)Nc3ccc(C(F)(F)F)cc3)c2O[C@H]1CN(C)C(=O)NC1CCCCC1 34.6%
C[C@H](CO)N1C[C@H](C)[C@@H](CN(C)C(=O)NC2CCCCC2)Oc2c(NC(=O)Nc3ccc(F)cc3)cccc2C1=O 20.1%
Cc1ccc(-c2cnc3c(c2)C(=O)N([C@@H](C)CO)C[C@@H](C)[C@@H](CN(C)C(=O)c2cccc(F)c2)O3)cc1 28.4%
CC(C)[C@H](C)NC(=O)N(C)C[C@@H]1OCc2ccccc2-c2ccccc2C(=O)N([C@@H](C)CO)C[C@H]1C -10.9% [at 1.95 µM]
CO[C@H]1CN(C)C(=O)c2ccc(NS(=O)(=O)c3ccc(C)cc3)cc2OC[C@@H](C)N(C(=O)NC(C)C)C[C@H]1C 6.95%
C[C@@H]1CN([C@H](C)CO)S(=O)(=O)c2ccc(C#CCC3CCCC3)cc2O[C@@H]1CN(C)C(=O)CC1CC1 36.7%
Cc1noc(C)c1NC(=O)N[C@@H]1CC[C@H](CC(=O)Nc2ccc(-c3ccccc3)cc2)O[C@@H]1CO 42%
CCN1C[C@@H](C)[C@H](OC)CN(C)C(=O)c2cc(NC(=O)NC(C)C)ccc2OC[C@H]1C 16.9%
CC(C)CC#Cc1ccc2c(c1)O[C@H](CN(C)Cc1cccnc1)[C@H](C)CN([C@@H](C)CO)S2(=O)=O 26.5%
N#C[C@H]1[C@H](c2ccc(C#Cc3ccccc3F)cc2)[C@@H](CO)N1C(=O)C1CCCCC1 15.2% [at 1.95 µM]
CCC(=O)Nc1ccc2c(c1)OC[C@@H](C)N(Cc1ccccc1)C[C@H](C)[C@@H](OC)CN(C)C2=O 21.5%
COc1ccc(CN(C)C[C@@H]2OCCCC[C@@H](C)Oc3ccc(NC(=O)Nc4ccc(C(F)(F)F)cc4)cc3C(=O)N([C@H](C)CO)C[C@H]2C)cc1 35.6% [at 8 µM]
COc1ccc(CN(C)C[C@H]2OCCCC[C@@H](C)Oc3ccc(NC(=O)Nc4ccc(C(F)(F)F)cc4)cc3C(=O)N([C@@H](C)CO)C[C@H]2C)cc1 38.8% [at 1.95 µM]
COc1ccc(CN(C)C[C@@H]2OCCCC[C@H](C)Oc3ccc(NC(=O)Nc4ccc(C(F)(F)F)cc4)cc3C(=O)N([C@@H](C)CO)C[C@H]2C)cc1 21.3% [at 8 µM]
COc1ccc(CN(C)C[C@H]2OCCCC[C@H](C)Oc3ccc(NC(=O)Nc4ccc(C(F)(F)F)cc4)cc3C(=O)N([C@H](C)CO)C[C@@H]2C)cc1 35.8%
COc1ccc(CN(C)C[C@@H]2OCCCC[C@H](C)Oc3ccc(NC(=O)Nc4ccc(F)cc4)cc3C(=O)N([C@@H](C)CO)C[C@H]2C)cc1 23.6%
COc1ccc(CN(C)C[C@H]2OCCCC[C@H](C)Oc3ccc(NC(=O)Nc4ccc(C(F)(F)F)cc4)cc3C(=O)N([C@H](C)CO)C[C@H]2C)cc1 38.6% [at 1.95 µM]
